# From PubChem
# BoNT-F LC inh: blocks Botulinum neurotoxin F light chain protease; AID 588497; 360,000 compounds, 0.22% hits; Multiplex microsphere protease cleavage assay, flow cytometry; inhibition, % at 10 µM; in the data active = inhibition above about 35%, passing the limit was not always enough; inconclusive = no clear call, values can overlap the other calls; also: plate controls were buffer without enzyme for full effect and enzyme alone for no effect
# BoNT A protease: BoNT A light chain protease inhibition | multiplex microsphere protease substrate cleavage, flow cytometry | inhibition, % at 10 µM | 360,000 compounds, 0.17% hits; also: plate controls were buffer without enzyme for full effect and enzyme alone for no effect
# Autofluor counter: counter-screen for toxin protease inhibitors: compound fluorescence; fluorescence intensity (concentration not given with the values); AID 624483; 360,000 compounds, 3.1% hits; compound autofluorescence counterscreen, microsphere flow cytometry; stronger effect = higher value; in the data active = fluorescence intensity above about 16000; inconclusive = no clear call, values can overlap the other calls
# Anthrax LF prot: anthrax lethal factor protease inhibition; P15917; multiplex microsphere protease cleavage assay, LF; inhibition, % at 10 µM; 360,000 compounds, 0.12% hits; AID 588501; also: plate controls were buffer without enzyme for full effect and enzyme alone for no effect
# BJeLR lethal: BJeLR cell viability loss. 300,000 compounds, 0.17% hits. AID 1554. inhibition, % (concentration not given with the values). BJeLR (HRASV12) viability, CellTiter-Glo ATP luminescence, 48 h; in the data active = inhibition above about 50%; inconclusive = no clear call, values can overlap the other calls
# 3CLpro inhibitor: SARS-CoV 3CLpro protease inhibition. P0C6X7. 290,000 compounds, 0.14% hits. AID 1706. recombinant SARS-CoV 3CLpro, quenched FRET peptide cleavage. inhibition, % at 6 µM; in the data active = inhibition above about 12%
# The depositor's hits bear a star; ? = inconclusive; · = not tested or not shown. An excerpt weighted towards active compounds, which were near 3.6% of everything screened. Rule as the data show it, unless noted: active = inhibition above about 30%; inconclusive = no clear call, values can overlap the other calls; inactive = below that.
SMILES,BoNT-F LC inh,BoNT A protease,Autofluor counter,Anthrax LF prot,BJeLR lethal,3CLpro inhibitor
COc1ccc(/C(N)=N/OC(=O)c2cc(-c3ccccc3)nc3ccccc23)cc1,-1,2,19686*,-4,-13,0
COc1ccc(C(=O)NCc2ccc(N3CCN(C(=O)OC(C)(C)C)CC3)cc2)cc1,-5,-2,22812*,-2,3,-4
COc1ccc([N+](=O)[O-])cc1N(CC1CO1)S(=O)(=O)c1ccc(C)cc1 (stereo unspecified),2,-2,4738,3,-5,1
COc1cccc(-c2nc3ccc(C(=O)NC(C)Cc4cccnc4)cc3o2)c1 (stereo unspecified),?,1,3478,20,-3,-4
COc1ccccc1/C=C/C1=NC(=C\C=C/c2ccccc2)/C(=O)O1,58*,29,3554,7,·,2
Cc1ccc(OCC(=O)N(C)CCc2ccccn2)cc1,1,?,24016*,-2,-2,2
CCOC(=O)C1CCC(CN(Cc2ccccc2)S(=O)(=O)c2ccc([N+](=O)[O-])cc2)CC1 (stereo unspecified),-7,0,2376,1,10,-3
CCOC(=O)c1cc2sccc2n1Cc1ccccc1,14,1,7664,0,1,2
C[C@H](NC(=O)Cn1cncn1)c1ccccc1,0,-1,17083*,1,6,4
O=C(NCc1cccnc1)c1ccc2c(c1)OCO2,-3,?,22188*,-2,0,1
N[C@@H](Cc1c[nH]c2ccccc12)c1nnc(SCc2ccc(F)cc2)o1,-4,?,24676*,-3,-14,8
COc1ccc2cc(C(c3nnnn3Cc3ccc(F)cc3)N3CCCCCC3)c(=O)[nH]c2c1 (stereo unspecified),6,6,12405,5,2,-6
Cc1cc(Cl)n2c(nc3ccccc32)c1C#N,0,0,4318,-3,61*,-4
O=[N+]([O-])c1ccc2nccn2c1,-2,-2,24475*,1,-14,3
Cc1ccc(Cl)cc1NC(=O)Cn1cc(C(F)(F)F)cc(Cl)c1=O,-8,0,2470,-3,-26,0
COCC(=O)Nc1nc2n(n1)C(c1ccccc1Cl)CC(c1ccc(OC)cc1)N2 (stereo unspecified),0,1,20336*,1,2,-1
CC(=O)NS(=O)(=O)c1ccc(NC(=O)c2cccc3ccccc23)cc1,17,-5,3131,-5,0,·
Nc1ccn([C@@H]2O[C@H](C(=O)N3CCSC3)[C@@H](O)[C@H]2O)c(=O)n1,-7,0,5372,2,·,·
CCOc1ncccc1C(=O)OCC(=O)Nc1cc(C)ccc1C,-1,-1,23113*,-4,-2,2
CCOc1cccc(C(=O)N(Cc2ccc(F)cc2)C2CCS(=O)(=O)C2)c1 (stereo unspecified),-2,?,21464*,0,-2,-1
Cc1ccc2[nH]c(=O)c(CN(CCO)C(=O)N(C)C)cc2c1,-8,-6,17576*,-2,-3,-3
COc1ccc(Cn2nnnc2C(c2cc3cccc(C)c3[nH]c2=O)N2CCOCC2)cc1 (stereo unspecified),8,-1,10896,-3,-6,4
Cc1ccc(C2=NCC(=O)N(CC(=O)N3CCCCC3)c3sc(C)c(C)c32)cc1,-4,?,23432*,0,5,0
OC(CCCCN1CCCCC1)c1ccccc1 (stereo unspecified),3,?,22737*,-2,-3,-1
CC(C)(C)c1cc(NCCCn2ccnc2)n2ncc(-c3ccc(Cl)cc3)c2n1,-10,?,25531*,-5,-7,-3
SMILES,BoNT-F LC inh,BoNT A protease,Autofluor counter,Anthrax LF prot,BJeLR lethal,3CLpro inhibitor
C/C(=C\C(=O)O)C(=O)Nc1nccs1,?,1,4082,2,7,-3
CC(Oc1ccccc1F)C(=O)NNC(=O)Cc1ccc(S(=O)(=O)N2CCOCC2)s1 (stereo unspecified),86*,100*,6061,109*,·,·
CCOCCCNC(=O)N[C@H](C(=O)OC)C(C)CC (stereo partly specified),-2,0,6347,0,-11,-2
CCOC(=O)C1=C(N)Oc2cc(C)oc(=O)c2C12C(=O)N1c3c(cc(OC)cc32)C(C)=CC1(C)C (stereo unspecified),-1,?,23174*,-4,0,-1
COCCCNC(=O)CSc1nc2ccccc2c(=O)n1CCCC(=O)NCC1CCCO1 (stereo unspecified),-1,?,22765*,-3,8,6
CC(C)(C)c1nnc(N/N=C/c2cc(Br)ccc2O)n(N)c1=O,-20,-2,8250,-2,85*,3
O=C(CCCSc1nc2ccccc2s1)NC1=NCCS1,-5,1,23045*,0,1,2
CN(C)CCCOC(=O)c1sc2ccccc2c1Cl,-6,0,4382,1,-9,3
COc1cccc(/C=C/c2ccc3cccc(O)c3n2)c1OC,?,2,3734,-9,-3,-1
COc1ccc(-n2c(O)c(C(C)=NCCCn3ccnc3)c(=O)[nH]c2=O)cc1,-6,-2,17270*,1,1,-1
